HT1080NT lethal: qHTS for induction of synthetic lethality in tumor cells producing 2HG: qHTS for the HT-1080-NT fibrosarcoma cell line | HT-1080-NT fibrosarcoma viability, CellTiter-Glo ATP luminescence, 48 h | Potency, µM (titrated, usually from 46.1 µM), inactives show top-dose activity, negative = less viability, hits mostly cytotoxic | 360,000 compounds, 1.6% hits | AID 686970, 2013;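 further: NT is the 2HG producing partner of a matched IDH1 knockdown line; potency means the concentration at half of the fitted maximal effect; 0% = DMSO-treated cells and -100% = media-only wells without cells; nearly all actives have a fitted effect of over 55% in size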
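A 48-hour cytotoxicity screen used HT-1080-NT cells plated 2 hours before compound delivery. ATP-based CellTiter-Glo luminescence measured viability, normalized to DMSO and no-cell controls.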
DT40 TDP1 no CPT: qHTS for Inhibitors of human tyrosyl-DNA phosphodiesterase 1 (TDP1): qHTS in cells in absence of CPT | DT40 Tdp1-/- hTDP1 cells, no CPT, ATP luminescence, 48 h | 420,000 compounds, 15% hits | Potency, µM (doses to about 46.2 µM), for inactives: top-dose activity change, negative = growth inhibition, hits mostly inhibitors | AID 686978, 2013; further: potency means the concentration at half of the fitted maximal effect; nearly all actives have a fitted effect of over 55% in size
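No-CPT arm: Tdp1-/-;hTDP1 DT40 cells (400/well) plus compounds, incubated ≥48 hr at 37 °C. Readout CellTiter-Glo luminescence.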
HT1080 IDH1KD tx: qHTS for induction of synthetic lethality in tumor cells producing 2HG: qHTS for the HT-1080-IDH1KD cell line. HT-1080 IDH1 knockdown viability, ATP luminescence, 48 h. 360,000 compounds, 2% hits. Potency, µM (doses to about 46.1 µM), for the others: at the highest dose activity, negative = toxicity, usual class: cytotoxic. AID 686971, 2013;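 further: potency means the concentration at half of the fitted maximal effect; 0% = DMSO wells and -100% = cell-free medium wells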
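HT-1080-IDH1KD cells (IDH1 knocked down), 750/well in RPMI with 5% FBS, treated with compound 48 h at 37 degrees C. Viability by CellTiter-Glo luminescence, normalised to DMSO and no-cell wells; concentration-response curves classed.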
IL-1B inflam inh: qHTS for Inhibitors of Inflammasome Signaling: IL-1-beta AlphaLISA Primary Screen; THP-1 LPS/ATP IL-1B secretion, AlphaLISA, 16 h; hits give low values; activity change, % at 57.5 µM; 360,000 compounds, 4.7% hits; AID 743279, 2014; in the data active means activity change below about -50%; inconclusive means mostly about -30% to -49%
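THP-1 cells pretreated 1 hr with compounds (up to 57.5 uM final), then stimulated with LPS (250 ng/mL final) plus ATP (1.25 mM final); secreted IL-1B measured by AlphaLISA after 16 hr, decreased signal indicating inhibition.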
DT40 TDP1 CPT: qHTS for Inhibitors of human tyrosyl-DNA phosphodiesterase 1 (TDP1): qHTS in cells in presence of CPT; Potency, µM (doses to about 46.2 µM), for inactives: at the highest dose activity change, negative = growth inhibition, actives largely listed as inhibitors; chicken DT40 Tdp1-/-;hTDP1 cells + 20 nM CPT, ATP luminescence, 48 h; 420,000 compounds, 12% hits; AID 686979, 2013; further: potency means the concentration at half of the fitted maximal effect; nearly all actives have a fitted effect of over 55% in size
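Cell growth measured by CellTiter-Glo luminescence after a minimum 48 h, 37 C compound exposure with 20 nM CPT in Tdp1-knockout DT40 cells stably expressing hTDP1, seeded 400/well; qHTS titration format.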
* = called active by the depositor; ? = inconclusive; . = no result shown; ! = not confirmed by another sample; [ ] = dose if it differs, or a comment. Hits are enriched below; roughly 19% of the tested compounds scored in any of these assays. Unless noted, the call rests on the fitted dose curve; in most records, active means well fitted curve in the direction sought with a large enough effect; inconclusive means small, poorly fitted or top-dose-only effect, or another doubt; inactive means no such curve, though single readings can be large; an effect the other way counts as inactive or inconclusive. Unless noted, on the % scale 0 is the no-effect control and ±100 the full control effect.

SMILES	HT1080NT lethal	DT40 TDP1 no CPT	HT1080 IDH1KD tx	IL-1B inflam inh	DT40 TDP1 CPT
CCOc1cc(C2NC(=O)NC(C)=C2C(C)=O)cc(Cl)c1OCC(=O)O (stereo not drawn)	13%	0%	0%	0	-9%
Cc1ccc(-c2cc(C(=O)N/N=C\c3cnn(C)c3C)c3ccccc3n2)cc1C	-22%	10µM*	-25%	-10	12µM*
Cc1noc(C)c1COC(=O)c1cc(F)c(F)cc1Cl	3%	-3%	8%	-2	-3%
CC1=NOC2(C1)N(C)c1ccccc1C2(C)C (stereo not drawn)	3%	-2%	-1%	0	-5%
CCCNC(=O)C1(C)CCCN(C(=O)/C=C/c2ccccc2)C1 (stereo not drawn)	3%	-3%	5%	0	-6%
CCOC(=O)C(Cc1ccc(NC(=O)/C(=C\c2ccccc2)NC(=O)c2ccccc2)cc1)N1C(=O)c2ccccc2C1=O (stereo not drawn)	1%	8.2µM*	5%	24	10µM*
CC(C)Cc1nc(SCC(=O)N2CCCCC2)c2c(=O)n(C)c(=O)n(C)c2n1	-11%	?	-2%	24	?
COc1ccccc1-c1nnc(SCC(=O)Nc2c(Cl)cccc2Cl)o1	-8%	21µM*	-15%	-9	18µM*
O=C(Nc1ccc(Cl)cc1)c1cc(S(=O)(=O)N2CCc3ccccc32)ccc1F	.	18µM*	.	.	18µM*
CC(C)c1cc(C(C)C)c(S(=O)(=O)N2CCNCC2)c(C(C)C)c1	?	?	?	-81*	?
CCC(=O)N1CCc2cc(CNC(=O)c3cccc(N(C)C)c3)ccc21	.	-26%	.	.	-7%
CCN(Cc1cccs1)C(=O)CN1C(=O)NC2(CCCc3ccccc32)C1=O (stereo not drawn)	-1%	-19%	-5%	-28	21µM*
CN1CCN(C(=O)C2=C[C@@H](c3coc4ccccc4c3=O)C[C@@H](OCCCCO)O2)CC1	13%	3%	0%	-1	1%
COc1ccc(S(=O)(=O)N2CCN(C)CC2)cc1NC(=O)c1ccccc1F	-17%	?	-15%	-1	0%
Cc1cc(C)c(NC(=O)CCc2c(C)noc2C)c(C)c1	2%	-9%	7%	9	-11%
Cc1cc(C)c2c(c1)c(C)cc1nnc(SCc3ccccc3C#N)n12	.	?	.	.	-7%
COc1ccc2cc(C(c3nnnn3CCc3ccccc3)N3CCCC(C)C3)c(=O)[nH]c2c1 (stereo not drawn)	1%	?	-2%	-85*	?
COCCNc1ncnc2c1ncn2[C@H]1CN(Cc2ccc(-c3ccccc3)cc2)C[C@@H](CO)O1	-28%	21µM*	?	1	18µM*
CC1C(=O)N(Cc2cn(CCC3OCCO3)nn2)CCS(=O)(=O)N1Cc1ccc(-c2cccc(CO)c2)cc1 (stereo not drawn)	4%	-5%	2%	1	6%
O=C(Nc1ccnn1C1CCN(C(=O)c2cnsn2)CC1)c1cccc(F)c1	2%	-18%	15%	-5	-1%
CCC(=O)N1CCN(c2ccc(Cl)cc2NC(=S)NC(=O)c2ccco2)CC1	5%	?	-3%	1	?
CCN1CCC(N(Cc2ccc3c(c2)OCO3)C(=O)Nc2ccc(Br)c(C)c2)CC1	.	16µM*	.	.	?
COc1ccc(-c2nc3ccc(NC(=O)COC(C)=O)cc3c(=O)n2Cc2ccccc2)cc1COc1ccc(NC(C)=O)cc1	-13%	11µM*	-7%	.	?
CCOc1cccc(CNn2cnnc2)c1OCc1ccccc1Cl	0%	-29%	3%	-7	-18%
COc1ccccc1NC(=O)C1=C(C)Nc2nc(SCc3ccccc3C)nn2C1CC(C)C (stereo not drawn)	.	21µM*	.	.	-73%
SMILES	HT1080NT lethal	DT40 TDP1 no CPT	HT1080 IDH1KD tx	IL-1B inflam inh	DT40 TDP1 CPT
CNC[C@H](O)c1ccc(O)c(O)c1	15%	12µM*!	-1%	?	8.4µM*!
COc1ccc(N2CCN(C(=O)CSc3nnc(-c4cccnc4)n3-c3ccccc3)CC2)cc1	0%	-21%	-3%	-18	-28%
CN1C(=O)Cc2cc(S(=O)(=O)CCC(=O)Nc3ccc(Cl)c(C(F)(F)F)c3)ccc21	.	?	.	.	23µM*
Cc1cc(C(=O)CN2C(=O)C3CC=CCC3C2=O)c(C)n1-c1ccccc1 (stereo not drawn)	-8%	23µM*	-12%	0	23µM*
O=[N+]([O-])c1ccc(S(=O)(=O)N2CCN(c3nc(-c4cccs4)nc4ccccc34)CC2)cc1	.	-9%	.	.	-1%
CC(C)c1ccc(C(=O)CN2C(=O)NC3(CCc4ccccc43)C2=O)cc1 (stereo not drawn)	-13%	21µM*	?	?	?
O=[N+]([O-])c1ccc(/C=N/NC2=NS(=O)(=O)c3ccccc32)cc1	-4%	4%	-5%	-17	-13%
COc1ccc(N(C)C2=NS(=O)(=O)c3ccccc32)cc1	12µM*	2.6µM*	23µM*	44	3.7µM*
COc1ccc(C2/C=C\CN(C(=O)c3ccc(C)cc3)CC(=O)N2Cc2ccc(F)cc2)cc1 (stereo not drawn)	-2%	?	-10%	7	-30%
CCOc1ccc(NC(=O)c2nnn(-c3ccc(F)c(Cl)c3)c2C)cc1	.	-26%	.	.	-26%
COCc1c(C(=O)N2CCN(c3ccccc3)CC2)cnn1-c1nccc(-c2ccco2)n1	.	-29%	.	.	29%[9.04 µM]
CCn1c(C)c(C)c2cc(C(=O)NCC(C)c3ccccc3)ccc21 (stereo not drawn)	.	29µM*	.	.	16µM*
CC1=C(C(=O)Nc2ccccc2)C(c2cccs2)n2nc(SCc3ccccc3F)nc2N1 (stereo not drawn)	.	-27%	.	.	-26%
Clc1ccccc1-c1nc(NC2CCNCC2)c2ccccc2n1	.	26µM*	.	.	10µM*
C=C1NN(C)C(=O)N1c1ccc(OC)cc1	.	0%	.	.	16%
COc1ccc2cc(CN(C(=O)c3cc(C)nn3C)C3CC3)c(-c3ccc(Cl)cc3)nc2c1	.	?	.	.	-72%
